# In the library only some 0.63% were active in any assay of this set; here they are far more common.
# TSHR antagonist – antagonists of human thyroid stimulating hormone receptor. 330,000 tested, 0.2% active. TSHR-expressing cells, TSH-stimulated cAMP HTRF, 2 h; active compounds read low. P16473. activity change, negative = inhibition, % at 11.5 µM. AID 504810;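 active = activity change below a set negative limit, meaning inhibition stronger than a set level, cut at about -70% in these data; inconclusive = activity change between two set negative limits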
#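 Inhibition of cAMP made by TSHR-expressing cells under TSH stimulation (4nM final, EC80; 2 h, 37 deg C) is quantified with a one-step lysis HTRF kit, anti-cAMP cryptate versus cAMP-d2.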
# gsp antag – antagonizes gsp, the McCune-Albright syndrome mutation; 340,000 tested, 0.4% active; Potency, µM (doses to about 76.9 µM), hits mostly inhibitors; gsp-mutant cells, cAMP HTRF, 30 min; calls by dose curve; cell line not stated here;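 note: intracellular cAMP measured with PDE inhibitor Ro 20-1724 present during compound exposure; nearly all actives have a fitted effect of over 65% in size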
#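 Cells in G418 medium, seeded 16-24 h, 37C; buffer exchange to DPBS + 1 mM CaCl2, 0.5 mM MgCl2, 0.05% BSA; cpds in DMSO + […] (300 uM stock), 30 min 37C; HTRF cAMP detection.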
# gsp agonist – activates gsp, the McCune-Albright syndrome mutation | gsp mutant cells, cAMP HTRF, 30 min | Potency, µM (doses to about 76.9 µM), most hits filed as activators | 340,000 tested, 0.13% active; active = well fitted activation curve with a large enough effect; inconclusive = small, poorly fitted or top-dose-only effect, or another doubt; inactive = no such curve, though single readings can be large or run the other way; cell line not stated here;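 note: phosphodiesterase inhibitor Ro 20-1724 added with compounds to block cAMP breakdown; nearly all actives have a fitted effect of over 60% in size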
#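 Cells in DMEM/10% FBS with G418 were pretreated with compounds in DMSO plus […] (300 uM stock) for 30 min at 37C. cAMP was measured by HTRF (cAMP-d2 plus anti-cAMP antibody-K) after 30 min at room temperature.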
# S-ASM inh – human S-ASM enzyme inhibition. P17405. 340,000 tested, 0.006% active. Potency, µM (highest dose often 57.5 µM), usual class: inhibitors. placental ASM, HMU-PC fluorogenic substrate, 60 min; active = well fitted inhibition curve with a large enough effect; inconclusive = small, poorly fitted or top-dose-only effect; inactive = no such curve, though single readings can be large or run the other way
# Target sequence (P17405 47-631 limits assumed): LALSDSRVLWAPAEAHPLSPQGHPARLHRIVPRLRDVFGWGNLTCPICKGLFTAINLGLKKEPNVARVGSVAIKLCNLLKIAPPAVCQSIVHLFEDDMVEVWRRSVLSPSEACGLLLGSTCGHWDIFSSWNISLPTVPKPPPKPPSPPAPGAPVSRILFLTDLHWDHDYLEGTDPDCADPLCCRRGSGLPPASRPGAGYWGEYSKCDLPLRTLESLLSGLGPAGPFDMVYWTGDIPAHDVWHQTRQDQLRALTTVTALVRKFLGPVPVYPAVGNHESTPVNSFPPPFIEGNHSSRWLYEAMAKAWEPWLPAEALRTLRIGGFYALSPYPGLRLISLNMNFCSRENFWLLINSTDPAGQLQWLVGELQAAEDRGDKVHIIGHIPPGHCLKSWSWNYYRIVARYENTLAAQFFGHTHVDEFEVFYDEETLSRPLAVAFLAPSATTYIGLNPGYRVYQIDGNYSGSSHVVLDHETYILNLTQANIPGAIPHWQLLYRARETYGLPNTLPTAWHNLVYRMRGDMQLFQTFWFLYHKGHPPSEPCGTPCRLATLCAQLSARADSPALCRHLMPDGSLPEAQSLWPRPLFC
#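 qHTS format. ASM enzyme prepared from human placenta hydrolyses the fluorogenic substrate HMU-PC0 (9 uM final) over 60 min at 37 °C after a 10 min compound preincubation.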
# Numbers stand for hits; n = inactive; u = inconclusive; x = no result given; [ ] = remark or other dose.
SMILES,TSHR antagonist,gsp antag,gsp agonist,S-ASM inh
CCOc1ccc(N(CC(=O)Nc2cc(C)cc(C)c2)S(C)(=O)=O)cc1,-73.0,n,n,n
Cn1nc(C(=O)OCC(=O)Nc2ccc(SC(F)F)cc2)c2ccccc2c1=O,x,u,n,u
CCN(CC(=O)NCc1ccc(Cl)cc1)C(=O)CSc1ccc(Br)cc1,n,40µM,n,n
COc1ccc(NC(=O)c2ccc(Cl)nc2)cc1S(=O)(=O)N1CCCCC1,n,32µM,n[15.4 µM],n
O=C1C(=O)N(CCCn2ccnc2)C(c2cccc(Br)c2)/C1=C(\O)c1ccc2c(c1)OCCO2 (stereo unspecified),n,n,11µM,n
O=C(CCCN1C(=O)c2cccc3cccc(c23)C1=O)N1CCN(c2ccccc2O)CC1,n,n,n,n
CC(=O)Nc1cc2c(s1)c1cnn(Cc3ccccc3F)c(=O)c1n2C,n,x,x,x
C[C@H](CO)NC(=O)[C@@H]1C[C@H]1[C@@H](NP(=O)(c1ccccc1)c1ccccc1)c1ccccc1,n,n,u,n
COCCC(=O)N1CCC(n2nccc2NC(=O)CCc2ccccc2)CC1,n,n,n[15.4 µM],n
Cc1cccc(N2C(=O)N3[C@H]4c5ccccc5OC[C@@H]4[C@@H](c4ccccc4)[C@@]3(C)C2=O)c1,n,n,n,n
Cc1ccc(N(CCC#N)C(=O)CSc2nc3ccccc3c(=O)[nH]2)cc1,n,50µM,n,n
Clc1ccc(CN2C3=NCCCN3c3ccccc32)c(Cl)c1,n,n,n,n
CC(=O)Nc1ccc(S[C@@H](CCN2CC[C@H](O)CCC2=O)c2ccccc2)cc1,n,50µM,n,n
O=C(Cn1nc(-c2ccc3c(c2)OCCO3)ccc1=O)Nc1ccc(-n2cnnn2)cc1,n,n,n,n
O=C(c1cccc(S(=O)(=O)N2CCCC2)c1)N1CCN(S(=O)(=O)c2cccc(Cl)c2)CC1,x,n,n,n
CCOc1ccc(CCNC(=O)CCc2nnc3ccc(N4CCOCC4)nn23)cc1OCC,n,n,n,n
Cc1cccc(OCc2nnc(SCC(=O)Nc3ccc(N4CCOCC4)cc3)o2)c1,n,n,n,n
O=C(CCc1nc(-c2ccccc2F)no1)Nc1ccc(Oc2ccccc2)cc1,-73,n,n,n
CCOc1cc(/C=C2\SC(=O)N(c3ccc(O)cc3)C2=O)ccc1O,n,32µM,n,n
COc1cccc(OCC(O)CNC2CCCC2)c1 (stereo unspecified),n,n,n,n
CCCCOc1ccc(N(CC(=O)NCCOC)C(=O)CCC(=O)Nc2ccccn2)cc1,n,32µM,n,n
CC(C)(CO)NS(=O)(=O)c1ccc2c(c1)C(=NO)c1cc(S(=O)(=O)NC(C)(C)CO)ccc1-2,n,n,7.08µM,n
O=C(NC1CCOc2ccccc21)c1ccccn1 (stereo unspecified),-92,n,u,n
Cc1cc(NC(=O)CSc2nnc(-c3ccccc3Cl)o2)no1,n,n,n[15.4 µM],n
COc1ccccc1N1CCN(CCCCNS(=O)(=O)c2cccc3c(N(C)C)cccc23)CC1,n,x,x,x
SMILES,TSHR antagonist,gsp antag,gsp agonist,S-ASM inh
COc1ccc(C(=O)NCC(C)(c2ccccc2)c2ccccc2)cc1S(=O)(=O)N1CCOCC1,x,35µM,n,n
Cc1nc2ccccn2c1/C(O)=C1\C(=O)C(=O)N(CCN(C)C)C1c1cccnc1 (stereo unspecified),n,n,u,n
O=C(CSc1nncs1)Nc1cc(S(=O)(=O)N2CCOCC2)ccc1N1CCCC1,n,n,22µM,x
N#Cc1c(C(F)(F)F)cc(-c2ccc(Cl)cc2)[nH]c1=O,u,35µM,n,n
COc1cccc(OC)c1C(=O)Nc1sc2c(c1C#N)CCC2,-118,n,n[15.4 µM],n
CSC1=NSC2=NC(=O)/C(=C\c3cccs3)C(=N)N12,n,35.5µM,n,n
CSc1ccc(/C=N/NC(=O)C[n+]2ccccc2)cc1,n,n,20µM,n
CCN(CC)c1nc(-c2nn[nH]n2)nc(N(CC)CC)n1,n,40µM,u,n
O=C(Nc1nc(-c2cc(F)ccc2F)cs1)C1=NN(c2ccccc2)C(=O)CC1,n,u,n,n
COc1ccc(OC)c(S(=O)(=O)N2CCC(C(=O)Nc3ccc(C)c(C)c3)CC2)c1,n,28µM,n,n
O=S(=O)(Nc1cccnc1)c1ccc(Br)c2ccccc12,n,n,u,n
CCC(=O)N(CCC(c1ccco1)c1ccccc1OC)Cc1cccs1 (stereo unspecified),n,u,n,n
COc1ccc(OCc2cc(C(=O)N3CCCCCCC3)no2)c(Cl)c1,n,n,u,n
COc1ccc(CC(=O)Nc2nc(-c3ccc(OC)c(OC)c3)cs2)cc1OC,n,28µM,n[15.4 µM],n
O=C(N/N=C/c1cc(Cl)c(O)c(Cl)c1)c1cc2c(ccc3ccccc32)o1,n,31.6µM,u,n
O=C(COC(=O)CCCOc1ccccc1)NC1CCS(=O)(=O)C1 (stereo unspecified),x,n,n[15.4 µM],n
Nc1nnc(SCC(=O)Nc2cc(S(=O)(=O)N3CCOCC3)ccc2N2CCCC2)s1,n,n,n,n
O=C(NCCCC(NC(=O)OCc1ccccc1)C(=O)O)OCc1ccccc1 (stereo unspecified),n,n,n,n
COc1cccc(NC(=O)CN(C)C(=O)c2cc(-c3ccc(F)cc3)nc3ccccc23)c1,n,40µM,n,n
Cc1cccc(-n2c(=S)[nH]c3c(oc4ccccc43)c2=O)c1,n,n,14µM,n
Cc1ccccc1NS(=O)(=O)c1ccc2[nH]cc(C(=O)NC3CCCCC3)c(=O)c2c1,n,x,x,x
CN(C)S(=O)(=O)c1cccc(NC(=S)N/N=C/c2cc(Br)ccc2O)c1,n,50.1µM,n[15.4 µM],n
O=C(O)c1ccc2c(c1)C(=O)N([C@H](Cc1ccc(O)c(O)c1)C(=O)O)C2=O,n,x,x,x
Cc1ccc(/C=C/C(=O)NC(=S)Nc2ccc(S(=O)(=O)Nc3cc(C)on3)cc2)cc1,n,35.5µM,n,n
O=C(c1ccc(CSc2nc3ccncc3[nH]2)cc1)N1CCN(c2cccc(Cl)c2)CC1,n,35.5µM,u,n
CCOC(=O)C1(CCOc2ccccc2)CCN(Cc2cccc(OC)c2O)CC1,-113.3,n,n,n
COc1ccc(/C=N/NC(=O)c2cc(C)oc2C)cc1OCc1ccccc1,n,12.6µM,n,n
COCCCN1C(=O)C(O)=C(C(=O)c2ccc(C)o2)C1c1cccc(Br)c1 (stereo unspecified),n,n,13µM,n
CSc1ccccc1C(=O)N1CCCC(CCC(=O)NCc2ccc(F)c(F)c2)C1 (stereo unspecified),n,u,n,n
CCn1c(SCC(=O)N2CCN(C)CC2)nc2c1c(=O)n(C)c(=O)n2C,n,n,u,n
